Compound activity (PubChem BioAssay)
GRK2 aptamer HTS: compounds blocking aptamer binding on GRK2 – biochemical, human GRK2, bead flow cytometry, HTS, primary screen; Beta-adrenergic receptor kinase 1 (Homo sapiens), P25098; FAM-aptamer displacement from GRK2; inhibition of aptamer binding, % at 10 µM; actives 0.59% (n = 330,000); AID 488847, 2010;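 active = inhibition of aptamer binding above 40%, roughly 3 SD of noise, on plates passing a quality check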;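 also: median bead fluorescence of bound FAM aptamer so fluorescent compounds give negative values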
Target sequence (P25098 whole entry, looked up): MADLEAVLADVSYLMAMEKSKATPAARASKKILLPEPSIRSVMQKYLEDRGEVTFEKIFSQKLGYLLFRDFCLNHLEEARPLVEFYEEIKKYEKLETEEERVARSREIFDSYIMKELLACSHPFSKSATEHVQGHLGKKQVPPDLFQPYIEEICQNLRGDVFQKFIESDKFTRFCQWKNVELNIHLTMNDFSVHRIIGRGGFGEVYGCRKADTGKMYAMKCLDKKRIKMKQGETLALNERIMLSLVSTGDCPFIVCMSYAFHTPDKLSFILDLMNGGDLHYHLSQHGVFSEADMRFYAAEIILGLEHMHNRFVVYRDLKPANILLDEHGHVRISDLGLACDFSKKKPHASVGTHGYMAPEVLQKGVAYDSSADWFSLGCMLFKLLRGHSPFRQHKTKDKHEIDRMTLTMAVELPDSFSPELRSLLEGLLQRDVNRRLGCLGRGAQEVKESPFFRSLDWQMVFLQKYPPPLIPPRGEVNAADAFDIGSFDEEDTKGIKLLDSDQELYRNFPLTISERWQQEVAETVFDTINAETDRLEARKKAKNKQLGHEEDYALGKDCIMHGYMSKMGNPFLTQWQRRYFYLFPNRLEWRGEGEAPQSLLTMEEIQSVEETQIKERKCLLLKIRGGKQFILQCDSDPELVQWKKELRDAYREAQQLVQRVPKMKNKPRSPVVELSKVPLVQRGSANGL
Beta2AR agonist: beta2AR agonists driving receptor internalization, primary screen, cell-based, FAP fluorogen, flow cytometry; Am2.2-beta2AR cells; response, % (concentration not given with the values); actives 0.43% (n = 340,000); AID 504454, 2011;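 active = response above a set limit, near 3 SD of response in nonfluorescent compounds, cut at about 42% in these data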
MEKK2 mut-MEK5: MEK5 binding signal on mutant MEKK2 PB1, primary screen, biochemical, multiplex bead flow cytometry, Alexa488-MEK5; Alexa488-MEK5 binding to MEKK2 mutant; percent response, % at 10 µM; actives 0.35% (n = 290,000); AID 1530, 2009; in the data active = percent response above about 24%, passing the limit was not always enough
MEKK2 WT-MEK5: modulators of MEK5 binding to wildtype MEKK2, primary screen, biochemical, multiplex bead flow cytometry, Alexa488-MEK5; Mitogen-activated protein kinase kinase kinase 2 (Homo sapiens), Q9Y2U5; Alexa488-MEK5 binding to MEKK2 WT; actives lie on both sides; binding response (% of control), % at 10 µM; actives 1.1% (n = 290,000); AID 1531, 2009; in the data active = binding response below about 67% or above about 130%
MEKK3 PB1 HTS: modulators of MEKK3-MEK5 PB1 binding, primary screen, biochemical, wildtype MEKK3, multiplex bead flow cytometry, Alexa488-MEK5; Mitogen-activated protein kinase kinase kinase 3 (Homo sapiens), Q99759; AID 1529, 2009; actives 1.4% (n = 290,000); binding response (% of control), % at 10 µM; bead-based flow cytometry, Alexa488-MEK5 binding to MEKK3; actives lie on both sides; 0 = blocked by unlabeled MEK5, 100 = vehicle;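 active = binding response more than 3 SD above or below the average of its plate-row segment, actives on both sides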;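 also: Alexa488 bead fluorescence after subtracting the streptavidin-only scavenger bead signal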
GRK2 inh confirm: GRK2 aptamer-displacing inhibitors, retest, confirmation, biochemical, cherry pick 1, bead flow cytometry | shares compounds with GRK2 aptamer HTS | bead-bound GRK2, FAM-aptamer displacement | aptamer displacement, % at 10 µM | actives 4% (n = 2,000);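 active = aptamer displacement above 40%, near three times the noise of non-fluorescent compounds, on plates passing quality checks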;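 also: negative values mostly reflect intrinsic compound fluorescence rather than true enhancement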
Aptamer quench 1: counter-screen for GRK2 aptamer inhibitors: fluorescent aptamer quenchers; shares compounds with GRK2 aptamer HTS; Fluorescent RNA aptamer beads, quenching, flow cytometry; stronger effect = higher value; fluorescence change (kMESF span), kMESF (test concentration not listed); 110 tested, under 10 active; AID 504521;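 active = compounds whose bead fluorescence drops by more than 37 kMESF across the dose range, marking them as dye quenchers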
FAM quench CP1: aptamer fluorescence quenching in GRK2 counter-screen | shares compounds with GRK2 aptamer HTS | Carboxyfluorescein RNA aptamer on beads, flow cytometry quenching; stronger effect = lower value | fluorescence response (% of DMSO), % at 10 µM | 2,000 tested, under 10 active;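 active = compounds that quench the bead-bound fluorescent RNA probe, cutting fluorescence to under half of the solvent control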;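 also: counterscreen run without GRK2 so only probe quenching by compound is measured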
GRK2 CP2: GRK2 aptamer-displacing inhibitors, hit retest, confirmation, biochemical, cherry pick 2, bead flow cytometry | shares compounds with GRK2 aptamer HTS | bead-bound GRK2, FAM-aptamer displacement | inhibition of aptamer binding, % at 10 µM | 360 tested, under 10 active;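 active = inhibition of aptamer binding above 40%, about triple the noise seen with nonglowing compounds, on plates passing quality control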;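 also: negative values mostly come from compounds that fluoresce themselves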
FAM quench CP2: counter-screen for GRK2 binding hits: quenchers of fluorescent RNA aptamer | shares compounds with GRK2 aptamer HTS | carboxyfluorescein RNA aptamer beads, flow cytometry quenching; stronger effect = lower value | fluorescence response vs DMSO, % at 10 µM | 360 tested, under 10 active | AID 588494;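 active = response vs DMSO under 50%, meaning signal dropped by over half, treated as fluorescence quencher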;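 also: labelled aptamer on streptavidin beads without GRK2 as a quench counter-screen; 100% = bead fluorescence of DMSO wells and lower means quenching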
Starred values were filed as active, the others as inactive; / = no result given. Shown are actives, neighbours in structure and some others; about 2.9% of the full set was active somewhere.

SMILES	GRK2 aptamer HTS	Beta2AR agonist	MEKK2 mut-MEK5	MEKK2 WT-MEK5	MEKK3 PB1 HTS	GRK2 inh confirm	FAM quench CP1	others
O=C(O)Cc1cn(-c2ccccc2)nc1-c1ccccc1	0.0	-0.8	-3.0	95.0	97.0	/	/
CCOc1cc(CNCCN2CCOCC2)ccc1OCc1ccccc1Cl	0.0	2.2	-1.0	104.0	96.0	/	/
CC(C)c1nnc(NC(=O)C2CCCN(C(=O)Nc3ccc(F)cc3)C2)s1 (configuration not stated)	0.0	-2.5	-3.0	98.0	103.0	2.0	98.2
CCc1cccc2c1NC(=O)C2(O)CC(=O)c1cccs1 (configuration not stated)	0.0	-0.8	-7.0	107.0	103.0	/	/
Cc1cc(C(C)(C)C)cc(S(=O)(=O)NCCO)c1C	99.0*	0.4	5.0	110.0	106.0	-5.0	100.0
CCCCC(C(=O)NC1CCCC1)N(C(=O)c1snc(C(N)=O)c1N)c1ccc(OCC)cc1 (configuration not stated)	0.0	-5.8	-7.0	94.0	98.0	/	/
COc1ccc(NC(=O)c2ccc(-c3ccc(-c4noc(C)n4)cc3C)cc2)cc1N1CCN(C)CC1	6.0	11.2	/	/	/	-11.4	97.1
O=C(Nc1cccc(Cn2cccn2)c1)c1cc2c(s1)CCCC2	94.0*	-2.4	9.0	104.0	106.0	-1.0	94.5
CCCCN(C)C(=O)c1cc2c(Cl)nc3ccccc3c2s1	49.0*	-16.1	2.0	104.0	102.0	-0.3	102.0
O=C(CCS(=O)(=O)c1ccc2c(c1)NC(=O)CS2)NCCc1ccc(Cl)cc1	10.0	9.6	1.0	105.0	100.0	/	/
COc1ccc(N(C)C(=O)CCS(=O)(=O)c2cccc3nonc23)c(OC)c1	0.0	3.7	3.0	98.0	100.0	/	/	GRK2 CP2=-20.9;FAM quench CP2=101.0
Cc1nn(C)c(C)c1C(C)NC(=O)c1cc(COc2cncc(Cl)c2)on1 (configuration not stated)	83.0*	-0.1	2.0	99.0	104.0	3.1	96.5
O=C(CCS(=O)(=O)c1ccc(Br)cc1)Nc1ccccn1	14.0	-1.2	-2.0	97.0	98.0	4.0	99.0
Cc1ccc2c(nc3s/c(=C\c4ccc(-c5ccccc5C(=O)O)o4)c(=O)n32)c1C	49.0*	-107.2	-4.0	92.0	101.0	2.4	104.9
C#CCOCCOCCOCCNc1nc(N2CCN(C(=O)C(CCC(=O)O)n3cc(C(N)CC(C)C)nn3)CC2)nc(N2CCN(C(=O)C(Cc3cc4ccccc4[nH]3)n3cc(C(N)Cc4ccc(O)cc4)nn3)CC2)n1 (configuration not stated)	0.0	1.6	19.0	131.0	105.0	/	/
Cc1nc(SCC(=O)O)c(C#N)c2c1CCCC2	82.0*	0.6	4.0	107.0	104.0	15.4	101.2
CC1Cc2c([nH]c3ccccc23)C(=O)N1 (configuration not stated)	10.0	2.4	5.0	105.0	102.0	/	/
COc1cc(CNCc2cccs2)ccc1OCc1ccccc1	30.0	23.4	/	/	/	-2.0	103.2
O=C(O)c1ccccc1Nc1cccc(OCc2ccc3ccccc3n2)c1	0.0	-4.3	/	/	/	6.1	90.0
CS(=O)(=O)N(Cc1ccccc1)c1ccc(C(=O)Nc2ccccc2C(=O)O)cc1	51.0*	-0.9	6.0	100.0	106.0	-3.3	96.0
COc1ccc(NS(=O)(=O)c2cc(NC(=O)/C=C/c3ccccc3OC)ccc2N2CCCCC2)cc1	0.0	8.8	1.0	100.0	103.0	/	/
CCOC(CNc1ncnc2sc(-c3ccccc3)cc12)OCC	48.0*	2.4	3.0	106.0	104.0	0.3	98.4
CCn1c(COc2ccc(C)cc2)nnc1SCc1nc2ccccc2[nH]1	0.0	-6.6	3.0	111.0	101.0	/	/
Cc1ccc(SCCc2ccc(C)nc2)cc1	2.0	-0.9	9.0	115.0	94.0	/	/
CNC(=O)c1[nH]cnc1C(=O)Nc1cccc(Cl)c1	91.0*	-13.5	/	/	/	93.3*	98.1	Aptamer quench 1=4
SMILES	GRK2 aptamer HTS	Beta2AR agonist	MEKK2 mut-MEK5	MEKK2 WT-MEK5	MEKK3 PB1 HTS	GRK2 inh confirm	FAM quench CP1	others
COc1ccc(NC(=O)CCCCCN2C(=O)[C@@H]3Cc4ccccc4CN3C2=O)cc1Cl	0.0	-10.3	-1.0	95.0	97.0	-0.2	99.0
Cc1cc(C)c(NC(=O)CN2C(=O)NC3(CCCCC3)C2=O)c(Cl)c1	83.0*	-10.5	3.0	98.0	99.0	2.9	96.2
O=C(Nc1ccc2c(c1)OCCO2)c1ccc(Br)s1	0.0	-8.3	-1.0	102.0	101.0	3.1	102.1
Nc1ccn(CC(=O)NCc2ccccn2)c(=O)n1	77.0*	-2.2	/	/	/	-0.8	95.1
Cc1ccc(C2=NN(S(C)(=O)=O)C(c3cccs3)C2)cc1 (configuration not stated)	2.0	-1.6	4.0	95.0	98.0	/	/
CCOC(=O)c1c(-c2ccc(F)cc2)csc1NC(=O)C1CC=CCC1C(=O)O (configuration not stated)	95.0*	9.9	0.0	98.0	101.0	4.6	98.1
O=C(O)c1ccccc1N1C(=O)c2cccc3cccc(c23)C1=O	3.0	-1.9	16.0	103.0	104.0	/	/
COc1ccccc1C1CCCN1Cc1nc(-c2cc3c(cc2Cl)OCO3)oc1C (configuration not stated)	2.0	2.7	5.0	107.0	103.0	/	/
O=C(CSc1cn(CCNC(=O)c2ccccc2)c2ccccc12)NCc1ccco1	72.0*	-0.5	12.0	115.0	110.0	-3.2	102.8
CCCNCc1cc(Br)ccc1OCC(=O)NCCc1ccccc1	0.0	7.6	-1.0	101.0	111.0	/	/
CCn1c(SC(C)C(=O)O)nc2sc3c(c2c1=O)CCC3 (configuration not stated)	68.0*	3.2	2.0	102.0	105.0	5.2	99.9	GRK2 CP2=9.0;FAM quench CP2=101.0
CCC(=O)N1c2ccc(S(=O)(=O)CCC(=O)Nc3ccc(OC)cc3OC)cc2CC1C (configuration not stated)	5.0	-10.3	5.0	104.0	102.0	/	/	GRK2 CP2=-29.2;FAM quench CP2=102.0
